Measurements taken from the supplement of paper PMC6555819.

How the values were obtained:
Experiment in all cases: PBM binding z-score (relative to random genomic background probes); higher = stronger binding; sequences stand for … in GC…GCGATTGACAGCGTAGAATGAAGG
[1] = system: RARb homodimer (NR concentration 270 nM)
Outline: (§1)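 Scanned fluorescence from custom Agilent 4×180K protein-binding microarrays was regression-normalized. Binding z-scores use random background probes as reference. Ligand-free nuclear receptor dimers were incubated on the arrays for 1 h and detected with antibodies against each partner (one per run).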

[2] = system: RARg:RXRa (NR concentration 270 nM, RXRa partner concentration 90 nM)
Outline: as §1

[3] = system: RARg homodimer (NR concentration 270 nM)
Outline: as §1

[4] = system: RXRa DBDmut IVT, anti-RXR (DBD mutation: RXRa K156A/R161A, NR concentration 90 nM)
Outline: as §1

[5] = system: RXRa homodimer (NR concentration 180 nM)
Outline: as §1

[6] = system: THRa:RXRa (NR concentration 90 nM, RXRa partner concentration 90 nM)
Outline: as §1

[7] = system: THRa homodimer (NR concentration 90 nM)
Outline: as §1

[8] = system: VDR homodimer (NR concentration 270 nM)
Outline: as §1

Sequence	PBM binding z-score [1]	PBM binding z-score [2]	PBM binding z-score [3]	PBM binding z-score [4]	PBM binding z-score [5]	PBM binding z-score [6]	PBM binding z-score [7]	PBM binding z-score [8]
TAGCTTAGGTCATGCGGGCCAGTATAGTGTCGGC	3.21	3.97	4.75	1.31	2.97	3.6	2.34	0.954
GCAACGAGGGCAAGTTGATAGCAGAGTTTGATGG	1.66	1.61	1.77	2.2	0.98	1.36	0.152	1.66
ACAGACAGGTTATGAAGGTAACTCAGGCTATCAT	0.833	0.914	0.793	0.197	0.932	1.51	0.368	0.373
AATGCAGGGTCACTAGGCCAGAGTAGGTACGAAT	3.32	5.29	4.82	2.75	5.37	3.27	0.736	2.33
ATGTCTAGGTAAAGTTCAGTGAAAGATCGATAGA	2.59	2.12	2.62	1.25	1.5	1.17	0.000451	2.39
GCAGACAGGTGAGACGCAGGTAACTCAGGGTGGC	-0.0826	0.237	0.034	-0.867	0.28	0.763	-0.588	-0.464
AGTGAAAGTTCATCTAGGTAACGTAAGATATGCT	3.66	5.08	5.81	4.66	4.44	3	0.263	5.43
GCTGCTAGGCCAGGTTGGTCAGCTAACGGGTACG	6.85e-05	-0.5	-0.124	-0.332	-0.773	-0.787	-1.23	-0.861
CGTCAAAGTACAACTAAGGTAACGTAAAGCACGC	1.16	1.03	1.21	0.971	0.543	3.77	1.62	0.523
TGAATGAGGTTATAAGATAAGGGAACGTTGCAAA	0.00548	1.36	1.01	0.619	1.79	1.68	0.04	0.0331
TATTGTAGATCAACAGGAGGTTAAGAAAGATCGA	0.682	1	0.791	-0.715	0.924	1.23	-0.471	0.107
ACTATTAGTTGAGACGAAGGCAACCGATAGGTTG	-0.559	-0.255	0.233	0.0754	-0.207	-0.702	-0.7	-0.261
TCAGACAGGTGAAGGTAACGCAGGTACGCAGTCG	0.708	0.407	0.419	0.772	1.05	1.01	0.208	-0.187
CGTCCACGGTCATAGGAGGTCAGTGAAGACAGAT	3.91	3.21	3.97	0.535	2.05	4.28	0.603	1.18
ATCTCTAGGTAACCAAGGTCAGTGAATGCCGAAC	3.5	2.62	2.69	0.51	2.14	3.31	2.53	1.52
GGAACGAGAGCATTCGAGTTGATAGCATGGCGAT	-1.06	-0.435	-0.276	0.441	-0.118	1.04	-1.57	-0.57
TCAGACAGGTGAAGGCAACTCAGGTACGCAGTCG	0.466	0.17	0.317	0.993	0.955	0.99	-0.0896	-0.101
TCTCGGAGGACACCAAGGTCAGAGCTTTCCAGAG	3.68	2.96	3.73	0.966	1.75	3.13	2.38	2.31
CCTTACGGGTCAAGGTTTTAGCACGGGTGGTACG	3.11	4.62	4.4	0.499	5.16	2.51	0.113	0.742

Sequence	PBM binding z-score [1]	PBM binding z-score [2]	PBM binding z-score [3]	PBM binding z-score [4]	PBM binding z-score [5]	PBM binding z-score [6]	PBM binding z-score [7]	PBM binding z-score [8]
ATCTCTAGGTAAAGTTCAGAGAAAGATCGATAGA	2.23	2.13	2.6	1.45	1.42	1.13	-0.103	2.03
CCTACTTGGTCAGGAGGTCACACACCGGATATGA	4.48	4.98	4.1	0.751	5.02	3.59	2.33	2.54
ACTAGTTGGTCAGCTGAGGTCAAACACAATTCGG	4.23	4.33	3.72	1.72	4.56	4.9	4.87	3.66
CCTACTGGGCCATTCATAGGTCATTGATCATATG	2.77	2.41	1.78	0.112	1.56	1.6	0.0409	0.415
CCTACTGGGCCGAAAAGGTCATTGATGCCGATAA	4.31	4.56	3.89	0.386	4.95	3	0.639	2.13
AGAACTAGGGCAATGAGTTGATAGCACGGGTGGC	0.411	0.47	0.889	0.324	0.422	0.157	-0.177	1.02
GTTGCTAGGTCAGGTTGGTCAGCTAACGGGTACG	3.23	2.74	4.18	0.0427	1.4	2.02	1.06	0.821
CGTCCAAGGGCATAGGAGGTCAGTGAAGACAGAT	3.72	3.42	3.68	1.44	2.65	4.64	0.738	2.25
CCTACTGGGCCGTCAGGTCATTGATATCAACGTT	2.18	1.33	1.37	0.28	1.11	3.18	3.49	1.16
TCTATTAGATGAAGGGCAACCGACGAGTCCGTTT	1.1	0.508	0.672	1.4	0.961	0.13	-0.334	0.972
CGTCCAAGTTCAGCAGGTCAGTGAAAGCGACGTG	3.8	3.81	3.65	3.67	2.52	1.96	0.713	3.65
TCTTGAAGATCAATAGAGGTTAAGAAAGTGCGCT	1.17	0.73	0.205	0.671	1.49	2.53	-0.674	-0.178
ATCGAAAGGTCGGCGAGGTGAGTATACACCGTTT	2.95	3.69	3.91	0.785	3.86	3.29	0.709	0.535
GGAACGAGGGCATTCGAGTTGATAGCGTGGCGAT	0.509	0.892	1.16	3	0.583	3.13	-0.46	3.6
GCGACTGGGGCAAAGCAGGTTACCACAAGGTTGG	1.08	0.456	0.439	-0.219	0.39	3.04	-0.328	-0.626
TCTTGTAGATCAAGCCGGTTAAGAAAGCCTGAGT	0.000492	-0.162	-0.393	0.918	0.161	-0.0654	-0.203	0.0355
AGTATGAGGTTACCAAAGATCAGGGAAACGCTTG	1.09	2.17	1.83	0.98	2.63	2.87	0.98	0.48
CCTACTGGGCCAGGAAAGGTCATTGATTCAGTGA	4.32	4.28	3.54	-0.114	4.36	3.44	0.626	1.99
ATCGAAAGTTCGTGAGGTGAGTATACAGAAAGGC	1.8	2.22	1.86	2.13	1.78	2.23	1.23	1.22

Sequence	PBM binding z-score [1]	PBM binding z-score [2]	PBM binding z-score [3]	PBM binding z-score [4]	PBM binding z-score [5]	PBM binding z-score [6]	PBM binding z-score [7]	PBM binding z-score [8]
ATCGACAGGTCGAGGTGAGTATAGAGAAAGGGAA	0.915	1.68	1.89	-0.333	1.22	1.59	0.108	0.0129
GCGACTGGTGCATCAGCAGGTTACCATAACTTAA	0.107	-0.0711	-0.351	-0.127	-0.12	0.163	-0.356	-0.21
CGTCCAAGGTCGTAGGAGGTCAGTGAAGACAGAT	4.07	4.63	4.14	2.43	4.36	4.89	1.61	2.85
TGAATGAGGTTAAAGAACAGGGAACGTGGCGTCG	0.64	1.86	1.5	1.33	2.68	2.03	0.34	0.66
GGAACGAGGGCAAGTTAATAGCAGAGTTTGATGG	1.35	1.46	2.01	2.29	0.717	1.2	-0.0334	1.6
CCTTACGGGTCACTGACAGGTTATGGCATTTGGA	3.41	5.79	4.82	1.85	5.22	2.9	0.174	0.887
GCTTACGGGTCAAAGATTATAGCATGAATAGAAT	2.21	4.65	4.34	2.38	5.43	2.21	-0.519	0.811
TCTTATAGATCAAAGGTTAAGAAAGCCGAAGCCT	1.4	2.16	1.15	1.21	3.93	1.51	-0.709	0.214
CCTAGTTGGTCAGGAGGTCACACATCGGATATGA	4.48	4.62	4.11	0.662	4.21	3.39	2.2	2.7
CCTGCTAGGTCAAGGTCAGCTAATCTACAGTATG	5.07	5.45	7.01	2.36	4.54	3.97	2.88	1.23
TCGAGTTGGTTAGTCGGGGCATTCAGCCAACATA	0.0639	-0.34	-0.804	1.41	-0.355	0.331	-0.0261	0.871
GCATATAGGTAATACAAGGTGAGAGTCCGATTGT	0.849	0.265	0.368	0.552	0.4	3.98	0.807	0.0557
TCATGTAGGTAAAGGTGAAAGTCGAACGATATGA	1.61	1.69	1.37	0.705	1.91	1.28	0.0244	0.443
GGAACGAGGGCATTCGAGTTGGTAGCATGGCGAT	0.543	0.787	0.965	2.93	0.508	1.87	-0.702	2.2
TGATATAGGTAAACAGGTGAAAGTCCGTAAGTTA	0.629	0.44	0.407	-0.121	0.613	0.68	0.366	0.301
TCATATAGGTAAATGTGAAAGTCGAACGATATGA	-0.396	0.293	0.464	0.849	0.579	-0.0536	-0.354	0.207
TAGCCTAGGTCAGATCGGGCAAGTATACGCTATA	2.01	2.85	3.43	-0.344	1.29	2.98	-0.283	-0.339
GCTATTAGTTGAAAGGGCAATCGAATGATTCTCG	1.55	0.91	0.806	0.718	1.12	0.487	-0.359	0.123
ATATGTTGGTTATCGGGTCATTCAGTTTGCGCAT	2.89	2.24	1.97	1.61	2.56	3.26	3.07	4
